Reference: PubChem BioAssay AID1851 (National Center for Advancing Translational Sciences (NCATS), 2009)
Values joined by “and” are separate entries in the source; they are usually repeats but may differ in a detail not shown here. Equal entries are not always repeated. In all, about 16,000 compounds went through this assay and about 2,600 (16%) were called active. Inconclusive results (about 20%) are left out. These entries were drawn from the full list. A structure can be active in one record and inactive in another. A number with no mark means an inactive call. The call rests on the fitted dose curve; in most records, active means well fitted curve in the direction sought with a large enough effect; inconclusive means small, poorly fitted or top-dose-only effect, or effect the other way; inactive means no such curve, though single readings can be large or run the other way.

Target: Cytochrome P450 2D6 (Homo sapiens) (UniProt P10635)
Test: Cytochrome panel assay with activity outcomes
Conditions: recombinant CYP, pro-luciferin dealkylation, luminescence, p450-cyp2d6; series mostly up to 57.1 µM
On the % scale 0 is the no-effect control and ±100 the full control effect.

Chain of Cytochrome P450 2D6 (Homo sapiens) (P10635 whole entry, looked up): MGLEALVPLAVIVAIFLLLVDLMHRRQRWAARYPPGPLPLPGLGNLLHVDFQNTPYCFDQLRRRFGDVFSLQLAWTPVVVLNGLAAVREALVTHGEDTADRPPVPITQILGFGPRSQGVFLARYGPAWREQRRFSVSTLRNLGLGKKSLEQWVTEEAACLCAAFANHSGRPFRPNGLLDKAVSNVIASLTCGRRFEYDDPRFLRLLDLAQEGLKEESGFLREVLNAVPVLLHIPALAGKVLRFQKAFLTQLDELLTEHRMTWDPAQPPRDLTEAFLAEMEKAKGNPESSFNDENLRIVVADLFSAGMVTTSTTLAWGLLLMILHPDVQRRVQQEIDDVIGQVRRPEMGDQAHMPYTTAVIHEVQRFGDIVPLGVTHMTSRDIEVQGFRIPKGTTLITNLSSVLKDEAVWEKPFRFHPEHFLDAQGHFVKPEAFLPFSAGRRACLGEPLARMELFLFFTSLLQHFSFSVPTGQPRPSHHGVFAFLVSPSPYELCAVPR

Structure (SMILES)	AC50	activity, negative = inhibition
COc1ccc(-n2c(=O)c(C)nc3cnc(Oc4ccccc4)nc32)cc1	inactive	–
CC12CCC(C(=O)O)(C/C1=N\O)C2(C)C (stereo not drawn)	inactive	–
COc1c(O[C@H]2O[C@@H](CO)[C@@H](O)[C@@H](O)[C@@H]2O)cc2c(c1OC)-c1ccc(SC)c(=O)cc1[C@H](NC(C)=O)CC2	inactive	–
CNC(=O)[C@@H]1O[C@@H](n2cnc3c(NCc4ccc(N)cc4)ncnc32)[C@@H](O)[C@H]1O	inactive	–
CCC/C=C(\CCC)C(NS(=O)(=O)c1cccc2cccnc12)c1ccc(-c2ccccc2)cc1 (stereo not drawn)	inactive	–
CNc1ncncc1-c1ccc(C(=O)N(C)C)cc1	inactive	–
COC(=O)N1CCC[C@@]2(CCN(C(=O)Nc3cccc(C#N)c3)C2)C1	inactive	–
O=C(COc1ccc([N+](=O)[O-])cc1)NCc1ccccc1	inactive	–
CN(C)c1ccnc(Oc2ccc(Cl)cc2)c1C#N	5.01 µM (active)	–
Cc1ccc(NC(=O)C2C3CCCC2C3c2ccccc2)cc1C (stereo not drawn)	inactive	–
Oc1cc(O)c2c(c1)O[C@H](c1ccc(O)c(O)c1)[C@@H](O)[C@@H]2c1c(O)cc(O)c2c1O[C@@H](c1ccc(O)c(O)c1)[C@H](O)C2	–	-5.15% [at 11.4 µM]
CCN(CC)c1ccc(C(=O)OCc2cc(=O)oc3cc(O)ccc23)cc1	inactive	–
O=[N+]([O-])c1cccc(/C=N\Nc2ccc3ccccc3n2)c1O	3.16 µM (active)	–
O=C(NCC1CCCO1)c1cc(-c2ccc(Cl)cc2Cl)on1 (stereo not drawn)	inactive	–
COC(=O)COc1cccc(NC(=O)c2ccc(C)cc2)c1	inactive	–
Fc1ccc(Nc2ncncc2-c2ccoc2)cc1	inactive	–
COc1ccc(CN2CN(c3ccc(Cl)cc3)C(=O)N(n3cnnc3)C2)cc1	inactive	–
COc1cc(OC)c(NC(=S)Nc2cccc(C(C)=O)c2)cc1Cl	15.8 µM (active)	–
CCn1c(-c2ccc(N(C)C)cc2)nc2ccccc21	inactive	–
CCC(c1nnnn1CCOC)N1CCN(C(=O)c2ccco2)CC1 (stereo not drawn)	inactive	–
CCc1nc2c(c(SC)nn2-c2ccccc2)c(N)c1C(=O)OC	inactive	–
COc1cc(Cn2cnnn2)ccc1O	inactive	–

Structure (SMILES)	AC50	activity, negative = inhibition
Cc1ccc2ncc([N+](=O)[O-])n2c1	inactive	–
Cn1nnnc1SCc1ccccc1[N+](=O)[O-]	inactive	–
CCOc1ccc2ccccc2c1C(=O)N[C@@H]1C(=O)N2[C@@H]1SC(C)(C)[C@@H]2C(=O)O	–	3.09% [at 25.6 µM]
O=C(NNC(=O)c1cccnc1)Nc1cccc2ccccc12	inactive	–
CO[C@H]1[C@H](O[C@H]2O[C@@H](C)[C@@H](O[C@@H]3C[C@](C)(O)[C@H](OC(=O)CC(C)C)[C@H](C)O3)[C@@H](N(C)C)[C@@H]2O)[C@@H](CC=O)C[C@@H](C)[C@@H](O)/C=C\C=C/C[C@@H](C)OC(=O)C[C@H]1OC(C)=O	inactive	–
O=c1[nH]c2cc(Br)cnc2nc1/C=C(\O)c1ccc(F)cc1	inactive	–
O=C(NC1CCCCC1)C(c1ccccc1)N1CCOCC1 (stereo not drawn)	inactive	–
O=C(O)c1cccc(C(=O)O)c1S(=O)Cc1ccccc1 (stereo not drawn)	–	-0.655% [at 11.4 µM]
COCC(=O)N(C)c1nnc(-c2ccc([N+](=O)[O-])cc2)s1	inactive	–
COc1ccc(-n2cnc3sc(-c4ccccc4)cc3c2=O)cc1	inactive	–
CCC(=O)NC(=S)Nc1ccc(S(=O)(=O)NC(C)=O)cc1	inactive	–
COc1ccc(C(CNC(=O)c2cc(=O)[nH]c3ccccc23)N2CCCC2)cc1 (stereo not drawn)	14.1 µM (active)	–
Cc1cc(C)c(C#N)c(SCC(=O)c2ccc(Cl)cc2Cl)n1	inactive	–
Cn1cccc1C(=O)N1CCC[C@@]2(CCN(Cc3cc(C(F)(F)F)cc(C(F)(F)F)c3)C2)C1	3.98 µM (active)	–
COc1ccccc1N1CCN(CCN2C(=O)c3ccccc3C(C)(C)C2=O)CC1	inactive	–
CN(C)c1ccc(C(c2ccc(N(C)C)cc2)c2ccc([N+](=O)[O-])cc2)cc1	–	14% [at 11.4 µM]
Cc1nc2ncnn2c(C)c1CCC(=O)NC(C)c1ccc2c(c1)OCCO2 (stereo not drawn)	inactive	–
Clc1ccc2c(c1)N(CCCN1CCCC13CCCCC3)c1ccccc1S2	0.00794 µM (active)	–
Cc1cccc(N/C(=N\S(=O)(=O)c2ccccc2)C(F)(F)F)c1	inactive	–
C=CC[C@@H]1C=C[C@H](O/N=C(\C)CCN2CCCCc3nc(C)c(C)cc32)[C@H](CO)O1	3.98 µM (active)	–
COc1ccc(NC(=O)CSc2nncn2C)c([N+](=O)[O-])c1	inactive	–
CCn1c(-c2ccccc2Cl)nn(CC(=O)Nc2ccc(OC)cc2)c1=S	inactive	–

Structure (SMILES)	AC50	activity, negative = inhibition
COc1cc(/C=C(\C#N)C(N)=O)cc(CSc2nc3ccccc3s2)c1O	0.0251 µM (active)	–
O=C(c1ccncc1)N1CCC2(CC1)CCN(C(c1ccccc1)c1ccccc1)CC2	3.16 µM (active)	–
Cc1cc(N)ccc1NC(=O)c1ccccc1	inactive	–
CCC/C=C(\CCC)C(NS(=O)(=O)CC12CCC(CC1=O)C2(C)C)c1ccc(C(=O)OC)cc1 (stereo not drawn)	5.01 µM (active)	–
CC1=NN(c2ccccc2)C(=O)C1C(=O)c1ccc(Cl)cc1 (stereo not drawn)	inactive	–
Cc1cccc(OCCCC(=O)Nc2ccc(N3CCCCC3)cc2)c1	0.891 µM (active)	–
CCOc1ccc(Cc2nccc3cc(OCC)c(OCC)cc23)cc1OCC	inactive	–
CC1(C)CC(O)CC(C)(C)N1CC(O)COCCOc1ccc(Br)cc1 (stereo not drawn)	14.1 µM (active)	–
COc1cccc(Cn2c(=O)c(-c3cccs3)nc3cnc(Nc4cccc(OC)c4)nc32)c1	inactive	–
O=C(O)c1cc2cc(Cl)ccc2oc1=O	inactive	–
Cc1cccc(NC(=O)CSc2nc(-c3ccccc3)c(C#N)c(=O)[nH]2)c1C	inactive	–
CC(C)CC(=O)O/N=C1\C(=O)N(c2ccccc2)c2ccccc21	inactive	–
COC(=O)[C@@]1(Cc2ccc(OC)cc2)[C@@H]2[C@@H](CC(=O)[C@H]2CC(=O)C(=O)N(C)C)CN1C(=O)c1ccccc1	inactive	–
Cn1cccc1C(=O)N1CCC2(CC1)CN(C(=O)Nc1ccccc1)C2	inactive	–
O=C(C(Cc1ccccc1)N1C(=O)C2C3CCC(C3)C2C1=O)N1CCCCC1 (stereo not drawn)	inactive	–
COC(=O)Cn1cc(/C=N/NC(=O)c2ccc(C#N)cc2F)c2ccccc21	inactive	–
COc1ccccc1NC(=O)CCN1C(=O)C2CC=C(Cl)CC2C1=O (stereo not drawn)	inactive	–
O=c1c2ccccc2sc2c(CO)ccc(NCCN3CCCCC3)c12	1.26 µM (active)	–
Cc1cc2c(nc1C)CCCN2C[C@H](O)CN1CCCc2nc(-c3ccc(Br)cc3)ccc21	3.16 µM (active)	-14.3% [at 11.4 µM]
COc1ccc([C@@H]2CC(=O)c3c(O)cc(O[C@H]4O[C@@H](CO[C@H]5O[C@@H](C)[C@@H](O)[C@@H](O)[C@@H]5O)[C@@H](O)[C@@H](O)[C@@H]4O)cc3O2)cc1O	inactive	–
O=C(c1cccc(F)c1)N1CCC2(CC1)CN(c1cccc(-c3ccccc3)c1)C2	inactive	–
CCOC(=O)c1cnc2c(cnn2CC)c1NN=C(C)C	inactive	–

Structure (SMILES)	AC50	activity, negative = inhibition
Cc1cccc(CSc2cccc3cccnc23)c1	inactive	–
Cc1ccc(C2C3=C(CCCC3=O)Nc3nc(SCC(=O)NCc4ccco4)[nH]c(=O)c32)cc1 (stereo not drawn)	inactive	–
c1cncc(-c2cncnc2NC2CCNCC2)c1	inactive	–
Cc1ccc(/C=C2\SC(=S)N(CCCC(=O)Nc3ccccn3)C2=O)cc1	inactive	–
COc1ccc(C(=O)Nc2cc(OC)cc(OC)c2)cc1	7.08 µM (active)	–
Cc1cc(C)nc(NC(=O)c2cccc([N+](=O)[O-])c2C)n1	inactive	–
Cc1nnc(SCc2nc(N)nc(Nc3ccccc3)n2)s1	inactive	–
O=S(=O)(O)c1cc(O)c2c(N=Cc3ccccc3O)cc(S(=O)(=O)O)cc2c1	–	-8.82% [at 11.4 µM]
CCC(C)(C)NC(=O)c1ccc2c(c1)N(CC(=O)OC)C(=O)C(C)(C)O2	inactive	–
COc1ccc(Oc2ncc3nc(C)c(=O)n(C[C@H]4CCCO4)c3n2)cc1	inactive	–
Cn1cc(-c2nc3cnc(N4CCOCC4)nc3n(CCC#N)c2=O)c2ccccc21	inactive	–
CCCCN1C(=O)NC(NC(=O)c2ccco2)(C(F)(F)F)C1=O (stereo not drawn)	inactive	–
O=C(CCc1nc2ccccc2c(=O)[nH]1)OCC(=O)N1CCN(S(=O)(=O)c2ccccc2)CC1	inactive	–
CCCCNC(=O)CN1C(=O)NC2(CCCc3ccccc32)C1=O (stereo not drawn)	inactive	–
CCO/C(C)=N/n1c2nc3ccccc3nc2c2c(=O)n(CC(C)C)c(C)nc21	inactive	–
COC(=O)[C@@]1(Cc2ccc(OC)cc2)[C@H]2c3cc(C(=O)N4CCCC4)n(CCn4cc([N+](=O)[O-])nc4C)c3C[C@H]2CN1C(=O)c1ccccc1	inactive	–
CC(C)N1CCN(c2ccc(OC[C@@H]3CO[C@@](Cn4cncn4)(c4ccc(Cl)cc4Cl)O3)cc2)CC1	inactive	–
Cc1noc(C)c1-c1ccc2ncnc(N(C)C)c2c1	inactive	–
O=C(c1cnccn1)N1CCC2(CC1)CN(c1cccc(-c3ccccc3)c1)C2	inactive	–
CSc1nc(Cl)cc(N(CCO)CCO)n1	inactive	–
Cn1c(COc2nnc(-c3ccc(Cl)cc3)c3ccccc23)nc2ccccc21	inactive	–
CCCCCn1c(SCc2ccncc2)nc2cc(C(=O)NCc3ccco3)ccc2c1=O	0.794 µM (active)	–

Structure (SMILES)	AC50	activity, negative = inhibition
C[C@@]12C(=O)OC(=O)[C@@]1(C)[C@@H]1CC[C@@H]2O1	inactive	–
O=C(Nc1ccc(F)cc1)c1ccc(-n2ccnc2)nc1	0.178 µM (active)	–
Cc1ccc(-c2nc3ccccc3s2)cc1NC(=S)NC(=O)c1ccccc1	inactive	–
CC(C)(C)n1nc2c(c1NC(=O)c1ccc(S(=O)(=O)N3CCCCC3)cc1)CS(=O)C2 (stereo not drawn)	inactive	–
O=[N+]([O-])c1ccc2ncccc2c1CCc1c([N+](=O)[O-])ccc2ncccc12	–	-19.7% [at 11.4 µM]
Cn1c(=O)c(-c2ccc(Cl)cc2)nc2cnc(Nc3ccccc3)nc21	inactive	–
COCCn1c(=O)c(C)nc2cnc(Oc3ccc(OC)cc3)nc21	inactive	–
Cc1ccc(SCc2ccc(C(=O)NCc3ccncc3)cc2)cc1	0.0447 µM (active)	–
COc1cccc(Cn2c(=O)c(-c3cc(F)cc(F)c3)nc3cnc(N(C)C)nc32)c1	inactive	–
CCC(C)C(NS(=O)(=O)c1ccc(C)cc1)C(=O)Oc1ccc2c3c(c(=O)oc2c1)CCC3 (stereo not drawn)	inactive	–
NC[C@@H](O)CSCc1ccc(Cl)cc1	3.16 µM (active)	–
O=c1c2c(-c3cccs3)csc2[nH]c(=S)n1-c1ccccc1	inactive	–
COc1ccc(N2C(=O)NC(NC(=O)c3ccncc3)(C(F)(F)F)C2=O)cc1 (stereo not drawn)	inactive	–
NC(=O)c1csc(-c2ccc(CO)o2)n1	–	0.271% [at 11.4 µM]
CCOc1ccc(NC(=O)c2ccc(OC)cc2)cc1	inactive	–
CCC(C)NC(=O)C1c2cc(OC)c(OC)cc2C(=O)N(C)C1c1cccs1 (stereo not drawn)	inactive	–
COc1cccc(-n2ccnc2SCC(=O)Nc2nccs2)c1	12.6 µM (active)	–
CCOC(=O)N1CCC(NS(=O)(=O)c2ccc3c(c2)C(C)(C)C(=O)N3C)CC1	inactive	–
CN1CCC(=C2c3ccccc3CC(=O)c3sccc32)CC1	7.94 µM (active) and 3.16 µM (active) and 5.01 µM (active)	–
